Laboratory results from PubChem BioAssay AID540276 (National Center for Advancing Translational Sciences (NCATS), 2011).
In all, about 300,000 compounds went through this assay and about 5,400 (1.8%) were called active. Another 28% or so got no clear call; they are omitted. The sample holds actives, similar compounds and a random draw of the others, so the mix is not that of the screen. Values without a mark were called inactive. Calls come from the whole dose curve; tested in HEK293 cells.

assay: qHTS for inhibitors of binding or entry into cells for Marburg Virus; settings: Marburg virus pseudotyped entry inhibition, cell reporter; series mostly up to 37.8 µM; activity change, negative = inhibition: at the top concentration
% is set by controls: 0 for no effect and ±100 for the full control effect; potency is the fitted concentration of half-maximal effect.

Row | Compound | activity change, negative = inhibition | Potency
1 | O=C(Cc1ccc(S(=O)(=O)N2CCOCC2)s1)NCCOc1ccccc1F | 15.4% [at 46.1 µM] | 
2 | CC(=O)Nc1ccc(C(=O)/C=C/c2ccc[nH]2)cc1 | 18% [at 46.1 µM] | 
3 | COc1ccc(C)cc1NC(=S)N1CCOCC1 | -15.3% [at 46.1 µM] | 
4 | CC(NCc1ccccc1OC1CCCC1)c1ccccc1 (configuration not stated) |  | 7.94 µM (active)
5 | CN(C)CCn1c2c(c(SCC(=O)Nc3ccccc3C(F)(F)F)nc1=O)CCCC2 | 28.8% | 
6 | O=C(Nc1ccccc1N1CCN(c2ccccc2)CC1)c1cccc(F)c1 | 1.52% | 
7 | COc1ccc(N2CCN(S(=O)(=O)c3cc(Br)cnc3N)CC2)cc1 | 14.7% [at 46.1 µM] | 
8 | CC(=O)c1c(C)[nH]c(C(=O)COC(=O)c2cccs2)c1C | -11.6% | 
9 | O=C(Nc1cc(S(=O)(=O)N2CCOCC2)ccc1N1CCOCC1)c1c(F)cccc1Cl | 3.28% | 
10 | CCOc1ccc(CCNC(=O)COC(=O)c2c(OC)cccc2OC)cc1OCC | -14.9% | 
11 | CC(C)Oc1ccc(S(=O)(=O)N2CCOCC2)cc1NC(=O)C1CSC2(C)CCC(=O)N12 (configuration not stated) | -14.7% [at 46.1 µM] | 
12 | CC(=O)Oc1cccc(C(=O)Nc2ccccc2NC(=O)c2cccc(OC(C)=O)c2)c1 | 0.627% | 
13 | COc1ccc(-c2csc(NC(=O)c3ccc(N4C(=O)CCC4=O)cc3)n2)cc1OC | 3.07% [at 46.1 µM] | 
14 | CN1CCN(CCNC(=O)Nc2ccccc2[N+](=O)[O-])CC1 | 26.4% [at 46.1 µM] | 
15 | COc1ccc(Oc2c(Cl)cnn(-c3ccccc3)c2=O)cc1 |  | 10 µM (active)
16 | CN(C)C(=O)CCc1ccc2c3c([nH]c2c1)[C@]1(CCC2CCCC2)[C@@H](C(=O)N2CCOCC2)C[C@H](CC(=O)NCc2ccco2)C(=O)N1CC3 | 2.09% | 
17 | Cc1ccc(S(=O)(=O)N(C)C)cc1NC(=O)C1Cc2ccccc2CN1C(=O)c1ccco1 (configuration not stated) | -4.73% [at 46.1 µM] | 
18 | COc1ccc(NC(=O)c2nc(-n3nc(C)cc3C)ccc2Cl)cc1Cl | 9.49% | 
19 | CN(C)c1ccc(CSc2ccccc2)cc1 | 5.47% | 
20 | O=C(O)c1ccc(Cn2c(=S)[nH]c3cc(Cl)ccc3c2=O)cc1 | -16.6% [at 46.1 µM] | 
21 | Cc1cccc(-n2c(SCC(N)=O)nc3c(c2=O)C2(CCCCC2)Cc2ccccc2-3)c1 |  | 4.47 µM (active)
22 | CCOC(=O)c1ccc(N2C(=O)c3n[nH]c(-c4ccco4)c3C2c2ccc(O)cc2)cc1 (configuration not stated) |  | 11.2 µM (active)
23 | Cc1cc(N2CCN(S(=O)(=O)c3ccc(C)c(C)c3)CC2)c2ccccc2n1 |  | 16.4 µM (active)
24 | CN(C)c1ccc(NC(=S)N(CCc2ccccc2)C2CC(=O)N(c3c(Cl)cccc3Cl)C2=O)cc1 (configuration not stated) |  | 4.47 µM (active)
25 | COc1ccc(CCNC(=O)COC(=O)c2ncc(Cl)c(Cl)c2Cl)cc1OC | -3.32% | 
26 | COc1cccc(CNC(=O)CCC2CCCN(C(=O)c3ccc(F)c(Cl)c3)C2)c1 (configuration not stated) | 2.45% | 

Row | Compound | activity change, negative = inhibition | Potency
27 | CN(C(=O)CCNC(=O)Cn1ccc2ccccc2c1=O)c1ccc(Br)cc1 | 23.6% [at 46.1 µM] | 
28 | O=C(Nc1ccc(S(=O)(=O)NCC2CCCO2)cc1)c1ccc(F)cc1 (configuration not stated) | 0.454% [at 46.1 µM] | 
29 | COc1ccc(-c2csc(NC(=O)COC(=O)Cc3ccc(Cl)cc3Cl)n2)cc1 | -5.49% | 
30 | CC(C)Cn1c(SCC(=O)Nc2ccc(Cl)cc2F)nc(O)cc1=O | 21% | 
31 | Cc1nc(N)nc(Cl)c1CCC1OCCO1 | 0.143% [at 46.1 µM] | 
32 | COc1ccc(C2(CNC(=O)Cc3ccc(OC)c(OC)c3)CCCC2)cc1 | -28.1% [at 46.1 µM] | 
33 | CCOC(=O)C1=C(C)NC(=O)NC1c1ccccc1 (configuration not stated) | -12.9% | 
34 | COc1ccc(-c2ccc(Nc3ccc(S(=O)(=O)N4CCCC4)cc3)nn2)cc1OC |  | 14.6 µM (active)
35 | COc1ccc(N2CC(NS(=O)(=O)c3ccc4ccccc4c3)CC2=O)cc1 (configuration not stated) | -21.3% [at 46.1 µM] | 
36 | CCC(=O)Nc1ccccc1N1CCN(S(C)(=O)=O)CC1 | 0.651% | 
37 | CCOc1ccc(CCNC(=O)Cn2nc(CC)n3c(cc4sc(CC)cc43)c2=O)cc1OCC | 15.5% [at 46.1 µM] | 
38 | COc1cccc(/C(C)=N/Nc2ncc(Cl)cc2Cl)c1 | 2.55% | 
39 | O=C(Nc1cccc(S(=O)(=O)NC2=NCCC2)c1)c1ccc(F)cc1F | -0.493% [at 46.1 µM] | 
40 | O=C1c2cccc3cccc(c23)C(=O)N1CCCCCc1n[nH]c(=S)o1 | -2.52% [at 46.1 µM] | 
41 | COc1ccc(-c2nc3cc([N+](=O)[O-])ccc3o2)cc1OC | -1.31% [at 46.1 µM] | 
42 | O=C(CSc1nc2[nH]ncc2c(=O)n1-c1ccccc1)N1CCCc2ccccc21 | 4.12% | 
43 | CCOc1ccc(C2c3[nH]c4ccccc4c3CCN2Cc2cccn2-c2ncccn2)cc1 (configuration not stated) |  | 3.16 µM (active)
44 | CCOc1ccc(-c2nnc(-c3ccco3)o2)cc1 |  | 6.51 µM (active)
45 | O=C(c1ccccc1)c1ccc(OCC(O)CN2CCCC2)cc1 (configuration not stated) | -24% [at 46.1 µM] | 
46 | Cn1c(SCC(=O)Nc2cccc(NC(=O)c3cccs3)c2)nnc1-c1ccncc1 |  | 12.6 µM (active)
47 | C/C(=N\Nc1ccccc1)c1cccs1 |  | inactive
48 | O=C(Nc1ccccc1Cl)/C(Cl)=C(\Cl)S(=O)c1ccccc1 (configuration not stated) |  | 3.16 µM (active)
49 | CCc1ccc(N(C(=O)c2csnn2)C(C(=O)NC2CCCCC2)c2cccnc2)cc1 (configuration not stated) | -14.8% [at 46.1 µM] | 
50 | Cc1ccc(/C=N/NC(=O)C2=NNC(c3ccccc3)(c3ccccc3)C2)c(O)c1 |  | 8.91 µM (active)
51 | CCCC(=O)Nc1ccccc1N1CCN(C(=O)c2ccccc2)CC1 | -15.4% | 
52 | O=C1CC(C(=O)O)NC(=S)N1 (configuration not stated) | 0.164% [at 46.1 µM] | 
